# Source: PubChem BioAssay
# TRPM1 prom inh – inhibitors of MITF-dependent TRPM1 promoter reporter, primary screen, cell-based, SK-MEL-5, single point, luciferase; 330,000 tested, 0.83% active; SK-MEL-5 TRPM1 promoter luciferase, 24 h; inhibition, % at 12.5 µM;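 active means mean inhibition across replicates of 60% or more, whatever share of single replicates reaches that level; inconclusive means some that reach 60%, reason not given; inactive means mean inhibition across replicates below 60%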
# C2C12 statin – suppressors of statin myotoxicity in C2C12 myotubes, primary screen, cell-based, single point, plate reader | C2C12 myotubes + simvastatin, ATP luminescence, 48 h; scaled: DMSO 0, geranylgeraniol control 100 | rescue of ATP level, % at 7.49 µM | 330,000 tested, 0.78% active;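 active means mean ATP rescue above about 67%, or every replicate alone reaching that limit, limit read from the data, passing the limit was not always enough; inconclusive means no clear call, values can overlap the other calls; inactive means mean under the limit and some replicate under it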;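 further: myotubes were challenged with 10 µM simvastatin during compound exposure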
# Wnt bcat act – Wnt/beta-catenin pathway activators, primary screen, cell-based, plate reader, single point. Wnt/beta-catenin reporter cell assay, activator. 300,000 tested, 1.2% active. AID 743398, 2014. activation, % at 9.35 µM; in the data active means activation above about 30%, passing the limit was not always enough; inconclusive means no clear call, values can overlap the other calls;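 further: 0% = neutral control wells and 100% = positive control wells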
# esBAF inh – Bmi1 luciferase reporter increase in mESCs, primary screen, esBAF inhibitor project, mouse ES cells, Bmi1 luciferase knock-in, single point. 24 h; 100% = twice the neutral-well signal. reporter increase, % at 12.5 µM. 350,000 tested, 2% active. AID 602393, 2012; in the data active means activation above about 40%; inconclusive means no clear call, values can overlap the other calls;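 further: 0% = median of the plate's neutral control wells and 100% = double that signal; a rise in the Bmi1 reporter signal indicates esBAF inhibition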
# MITF act – activators of MITF-driven TRPM1 promoter reporter, primary screen, cell-based, SK-MEL-5, luciferase, single point; SK-MEL-5 TRPM1-promoter luciferase, 24 h; % of positive control, neutral wells = 0; activation, % at 12.5 µM; 300,000 tested, 0.75% active; AID 588334, 2011;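 active means mean activation of at least 80% with every replicate also reaching 80%; inconclusive means mean reaches 80% but some replicate falls short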;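 further: 0% = neutral control wells and 100% = parthenolide positive control wells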
# LMP1 NFkB inh – EBV LMP1-driven NF-kappaB luciferase reporter inhibitors, primary screen, cell-based, luminescence, single point | LMP1-induced NF-kappaB luciferase reporter cells | 350,000 tested, 0.69% active | AID 504558, 2011 | inhibition, % at 12.5 µM; in the data active means inhibition above about 41%; inconclusive means no clear call, values can overlap the other calls;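 further: 0% = neutral control wells and 100% = reference inhibitor control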
# * = called active by the depositor; ? = inconclusive; nt = not tested or not shown. This is a sample that favours compounds with a hit; in the whole collection about 4% have one here.
SMILES,TRPM1 prom inh,C2C12 statin,Wnt bcat act,esBAF inh,MITF act,LMP1 NFkB inh
O=C(C[C@H]1CC[C@H](NS(=O)(=O)c2ccc(F)cc2)[C@@H](CO)O1)NCCN1CCCCC1,nt,0,nt,-3,nt,nt
O=[N+]([O-])c1ccccc1/C=N/Nc1nccnc1Cl,-44,112*,13,?,48,-16
Nc1ccccc1-c1nc2ccccc2[nH]c1=O,-59,-1,9,53*,61,-17
O=C(NCCc1cccc(Cl)c1)c1cccs1,-81,-13,-1,63*,?,-14
O=[N+]([O-])c1nn(-c2ccc3c(c2)OCCO3)n(O)c1=NCCCO,7,nt,41*,14,nt,-20
Cc1sc2nc(CN3CCN(S(=O)(=O)c4cccc5nonc45)CC3)[nH]c(=O)c2c1C,14,93*,nt,0,-13,-3
CCCNC(=O)N1C[C@@H]2[C@H](c3ccccc31)[C@H](CO)N2Cc1ccc(OC)cc1,nt,-10,nt,-5,nt,nt
O=C(/C=C/c1ccccc1Cl)Nc1cccnc1,-29,-10,0,9,34,-16
Cc1cc(C(=O)COC(=O)c2ccc(Br)o2)c(C)n1Cc1ccco1,nt,nt,60*,nt,nt,nt
Cc1c(C)n(Cc2ccc(F)cc2)c2ccc(C(=O)N3CCN(c4ccccn4)CC3)cc12,3,29,-3,6,-2,-2
CC(C)NC(=O)N(C)C[C@H]1Oc2c(NC(=O)Nc3ccc4c(c3)OCO4)cccc2C(=O)N([C@@H](C)CO)C[C@@H]1C,nt,5,nt,1,nt,nt
O=C(Nc1nc(-c2ccccc2)cs1)c1cccs1,-61,-26,nt,62*,61,-17
Nc1ccccc1SC(CC(=O)c1ccccc1)c1ccc([N+](=O)[O-])cc1 (stereo not drawn),nt,19,80*,29,nt,-11
Cc1ccc2c(c1)c1c(n2C)C(C(N)=O)CCC1 (stereo not drawn),4,-3,4,-1,-2,-4
CCOC(=O)c1ccc(Nc2c(CC)c(C)nc3ncnn23)cc1,8,-8,nt,9,-7,6
CC(C)CC#Cc1cnc2c(c1)C(=O)N([C@@H](C)CO)C[C@H](C)[C@@H](CN(C)C(=O)Cc1ccccc1)O2,nt,59,nt,8,nt,nt
C=CC(=O)Nc1cccc(Nc2nc(N[C@H]3CC[C@H](N(C)C)CC3)nc3c2ncn3C(C)C)c1,90*,-249,nt,-78,-90,92*
CCC(C)N(C)Cc1cccc(C2(O)CCN(S(=O)(=O)c3ccc(F)cc3)CC2)c1 (stereo not drawn),-16,123*,nt,-6,14,-13
CCn1c(-c2ccccc2)c(C(=O)CCl)c2ccccc21,73*,nt,-1,nt,-71,9
COc1ccc(/C=N/n2cnnc2SCCO)cc1OC,0,2,nt,6,-1,1
Cn1c(N)c(C(=O)COC(=O)CN2C(=O)c3ccccc3C2=O)c(=O)n(C)c1=O,12,nt,-9,nt,-12,-10
CC1CCN(C(=O)/C(=C\c2cccs2)NC(=O)c2ccccc2)CC1,-4,nt,0,nt,3,53*
CCC(=O)N1[C@H](C(=O)OC)[C@@H](CO)[C@@H]2Cn3c(ccc(-c4ccccc4F)c3=O)[C@@H]21,nt,-8,nt,-1,nt,nt
Cc1nc(N2CCCCC2)sc1C(=O)c1ccc(SCCO)c([N+](=O)[O-])c1,3,14,-2,7,0,-5
CCCCCCc1c(C)c2ccc(OCC(=O)N[C@@H](Cc3ccccc3)C(=O)O)cc2oc1=O,-2,6,-1,-7,8,-6
SMILES,TRPM1 prom inh,C2C12 statin,Wnt bcat act,esBAF inh,MITF act,LMP1 NFkB inh
O=C(c1ccc2c(c1)OCO2)N1CCN(c2ccccc2F)CC1,-19,-21,12,18,nt,-5
CCCc1nnc(NC(=S)Nc2ccccc2)s1,-60,nt,23,nt,61,-14
CC(=O)N1CCOc2ccc(S(=O)(=O)NCc3ccccc3Cl)cc21,4,10,2,4,3,7
CSc1ccc(C(=O)/C=C/c2ccc(N)cc2)cc1,-70,1,67*,66*,64,-11
COc1ccccc1-c1c(C)nn2c(N3CCC4(CC3)OCCO4)cc(C)nc12,15,85*,nt,5,-17,-3
O=[N+]([O-])c1ccc(/C=N/N=C/c2ccc([N+](=O)[O-])o2)o1,87*,nt,-9,nt,-86,-17
COc1cc(/C=C2\SC(=S)N(NC(=O)c3ccc(O)c(OC)c3)C2=O)ccc1O,-19,102*,3,12,24,4
CCc1ccc(NC(=O)Cn2nnc(C(=O)NCCc3ccc(OC)c(OC)c3)c2N)cc1,19,4,-1,0,-18,1
CCOC(=O)c1sc(NC(=O)COc2ccc3c(c2)OCO3)nc1C,1,3,1,-10,nt,-1
Cc1sc2nc(-c3ccc(Br)cc3)oc(=O)c2c1C,-41,-1,nt,55*,nt,-14
Cc1c(C(=O)O)oc2c(F)cccc12,5,nt,-1,nt,-4,-10
CCn1cnc2cc(NCc3ccc(Cl)cc3)ccc21,-49,-5,34*,55*,61,-17
COc1ccc(N2Cc3ccc(OC)c(OC)c3C2=O)cc1,-89,-3,-1,38,86*,-9
Cc1ccn(C(C)CC(=O)N2CCc3ccccc32)n1 (stereo not drawn),26,7,-1,-2,-24,0
COc1ccc(OCc2nnc(NC(=O)Nc3ccc(F)cc3)s2)cc1,2,13,0,-6,-3,16
Cc1ccccc1NC(=O)c1ccc(CSc2ncccn2)cc1,-30,9,4,46*,35,-3
COc1ccc(C(CC(=O)c2ccc(C)cc2)Nc2ccc([N+](=O)[O-])cc2)cc1 (stereo not drawn),-15,nt,8,nt,12,-2
Cc1ccc(/C=C/C(=O)c2nc3ccccc3[nH]2)cc1,-8,4,37*,3,4,7
COc1cc2c(=O)c(-c3ccc(O)cc3)coc2cc1OC1OC(CO)C(O)C(O)C1O (stereo not drawn),-3,-8,7,36,3,6
CSc1ccccc1N=Cc1nc(-c2ccccc2)oc1O,-13,26,nt,52*,15,-1
CCCCCCc1cc2cc(C(=O)Nc3ccccc3)c(=O)oc2cc1O,72*,nt,nt,nt,-70,-1
Cc1cccc(NC(=O)Oc2ccc(Cl)c3cccnc23)c1,nt,1,29,51*,nt,7
